An excerpt weighted towards active compounds, which were near 8.8% of everything screened.
HTT ATP protect: cytoprotection in Huntington HTT-Q103 PC12 cell model; PC12 HTT-Q103 induced, cytoprotection, ATP luminescence, 40 h; Potency, µM (doses to about 56.4 µM), for the others: cytoprotection (ATP increase), usual class: activators; 230,000 tested, 0.14% active; note: % of control where 0% means no effect; nearly all actives have a fitted effect of over 45% in size
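Huntington model: PC12 line, ecdysone-inducible HTTQ103 exon1–GFP, tebufenozide 100 nM. Test articles in a dose series. Endpoint luminescence from cellular ATP.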
ALDH1A1 block: blocks purified human ALDH1A1 activity; Purified ALDH1A1, NADH fluorescence, propionaldehyde substrate; Potency, µM (series often up to 75.3 µM), without a hit: top-dose activity, negative = inhibition, actives largely listed as inhibitors; 220,000 tested, 7.3% active; AID 1030; active = well fitted inhibition curve with a large enough effect, not every such curve was filed as active; inconclusive = small, poorly fitted or top-dose-only effect, or another doubt; inactive = no such curve, though single readings can be large or run the other way;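 note: plate controls were no enzyme wells and a reference inhibitor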
Target sequence (P00352 whole entry, looked up): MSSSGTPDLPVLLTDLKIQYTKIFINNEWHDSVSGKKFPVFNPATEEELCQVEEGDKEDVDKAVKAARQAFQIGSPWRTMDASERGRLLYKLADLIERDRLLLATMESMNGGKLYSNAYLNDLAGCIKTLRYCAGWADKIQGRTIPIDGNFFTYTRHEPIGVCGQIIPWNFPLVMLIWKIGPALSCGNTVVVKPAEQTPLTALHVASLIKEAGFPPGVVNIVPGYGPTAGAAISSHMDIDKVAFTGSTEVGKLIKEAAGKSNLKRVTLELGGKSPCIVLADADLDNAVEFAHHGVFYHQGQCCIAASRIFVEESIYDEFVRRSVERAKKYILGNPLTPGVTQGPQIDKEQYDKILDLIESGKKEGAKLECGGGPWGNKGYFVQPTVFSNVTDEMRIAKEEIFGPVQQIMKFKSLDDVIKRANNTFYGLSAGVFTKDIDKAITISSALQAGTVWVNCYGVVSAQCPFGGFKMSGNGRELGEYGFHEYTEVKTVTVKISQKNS
HTT aggregate: reduces HttQ103-GFP aggregates in PC12 cells; PC12 HttQ103-GFP aggregates, Acumen cytometry, 40 h; Potency, µM (doses to about 46.1 µM), for the others: at the highest dose activity change, negative = inhibition, usual class: inhibitors; 220,000 tested, 1.1% active; note: % is set by controls: 0 for no effect and ±100 for the full control effect; nearly all actives have a fitted effect of over 60% in size
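Aggregate formation scored by laser-scanning cytometer (488 excitation, 500–530 emission) in lysed PC12 cells expressing Q103-GFP after 100 nM tebufenozide induction; library tested in dose series, with ATPLite reagent added in the multiplex.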
HPGD block: blocks human HPGD enzyme activity | 150,000 tested, 4.3% active | Potency, µM, for the others: at the highest dose activity change, negative = inhibition, actives largely listed as inhibitors | P15428 | AID 894 | purified HPGD, NADH fluorescence kinetic, PGE2 substrate; active = well fitted inhibition curve with a large enough effect, not every such curve was filed as active; inconclusive = small, poorly fitted or top-dose-only effect, or another doubt; inactive = no such curve, though single readings can be large or run the other way; note: % is set by controls: 0 for no effect and ±100 for the full control effect
Target sequence (P15428 whole entry, looked up): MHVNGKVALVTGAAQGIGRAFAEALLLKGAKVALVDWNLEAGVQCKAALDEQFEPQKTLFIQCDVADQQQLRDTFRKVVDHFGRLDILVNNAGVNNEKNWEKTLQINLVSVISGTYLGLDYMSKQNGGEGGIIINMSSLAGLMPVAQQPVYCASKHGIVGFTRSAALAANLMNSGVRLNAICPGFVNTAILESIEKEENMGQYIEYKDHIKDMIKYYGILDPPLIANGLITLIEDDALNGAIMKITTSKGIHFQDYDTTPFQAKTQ
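20 nM HPGD preincubated 15 min at room temperature with compound in 50 mM Tris-HCl pH 8, 0.01% Tween 20. Started with 1 mM NAD+ and 30 uM prostaglandin E2; NADH fluorescence (360/450 nm) read 5 times over 30-s intervals, last minus first.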
Lamin A splicing: LMNA splicing modulation; HeLa LMNA splicing GFP/RFP minigene ratio, 48 h; Potency, µM (series often up to 46.1 µM), for the others: at the top dose ratio change, negative = inhibition, actives largely listed as inhibitors; 200,000 tested, 0.01% active; AID 1487; active = well fitted inhibition curve with a large enough effect in the signal ratio, with a control signal flat, not every such curve was filed as active; inconclusive = small, poorly fitted or top-dose-only effect, or effect the other way, or a change in a side signal; the % refers to the signal ratio; note: % is set by controls: 0 for no effect and ±100 for the full control effect
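S3 HeLa cells stably expressing lamin A-EGFP splicing minigene plus DsRed2, 600 cells/well, 48 h compound exposure at 37C. Laser-scanning cytometry; analysed as GFP (500-530 nm)/RFP (575-640 nm) total intensity ratio; 0.5% DMSO vehicle.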
The depositor's hits bear a star; ? = inconclusive; · = no result shown; [ ] = remark or other dose. Unless noted, calls come from the whole dose curve; as a rule, active = well fitted curve in the direction sought with a large enough effect; inconclusive = small, poorly fitted or top-dose-only effect, or another doubt; inactive = no such curve, though single readings can be large; an effect the other way counts as inactive or inconclusive. Potency is the fitted concentration of half-maximal effect.

SMILES | HTT ATP protect | ALDH1A1 block | HTT aggregate | HPGD block | Lamin A splicing
N#Cc1c(SCC(=O)N2CCCCC2)nsc1SCC(=O)N1CCCCC1 | 20.8% | 17.8µM* | 6.7% | 12.6µM* | -2.6%
Cc1cccc(N2C(=O)CC(Sc3ncn[nH]3)C2=O)c1 (configuration not stated) | -7.3% | 14.1µM* | -19.0% | · | ·
Cc1cc(C)cc(NC(=O)COc2cccc3c(=O)n(C)ccc23)c1 | · | · | · | · | 18.7%[46 µM]
C/C(N)=C(/C#N)C(=O)CSc1nnc(SCc2ccc(Cl)cc2)s1 | -4.3%[10 µM] | -10.6% | 11.2µM* | -14.5% | ?
Cc1onc(-c2c(F)cccc2Cl)c1C(=O)O/N=C(\N)c1ccc([N+](=O)[O-])o1 | 6.5%[10 µM] | 7.94µM* | 4.5%[9.22 µM] | · | ·
CS/C(=N\S(=O)(=O)c1ccc(Cl)cc1)c1ccccc1 | 37.7%[10 µM] | -1.1% | -4.6% | -20.5% | -7.8%
CCn1c(N)c(C(=O)NCCCOC)sc1=S | -7.0% | 3.16µM* | 28.0% | 14.1µM* | -2.2%
CC(=O)NC(CCS(C)(=O)=O)C(=O)Nc1ccc2c(c1)OCO2 (configuration not stated) | · | 14.2% | 1.12µM* | -5.6% | -13.7%
COC(=O)NC(c1ccccc1)c1c[nH]c2ccccc12 (configuration not stated) | 11.4% | 5.7% | · | -5.1% | ·
O=C(CSc1nnnn1-c1ccccc1)NC1CCCc2ccccc21 (configuration not stated) | 12.4%[10 µM] | 10µM* | ? | · | -0.5%
O=C(Cc1cccs1)NCc1ccccc1 | -16.5%[10 µM] | 3.7% | -4.7%[9.22 µM] | 20µM* | -1.4%
N#Cc1nc(Cc2ccccc2)oc1NCc1cccnc1 | -16.6%[0.074 µM] | -3.0% | -7.6% | -17.8% | -7.3%
Cc1nc(-c2ccccc2)sc1C(=O)/C=C/c1ccc(Cl)cc1 | -11.9% | 3.16µM* | -3.1% | -11.3% | ?
O=C(c1ccc2nc[nH]c2c1)N1CCc2ccccc2C1 | -26.4% | 1.8% | 24.5% | · | 19.4%[46 µM]
CCC(=O)Nc1cccc(-c2cnc3ccccc3n2)c1 | -12.9%[10 µM] | 1.7% | 1.9% | -2.2% | 4.6%
CCCCNC(=S)Nc1ccccc1Cc1ccccc1 | -34.6%[10 µM] | 4.4% | ? | · | ?
O=S(=O)(c1ccccc1)N1CCC2(CC1)CN(c1ccccn1)C2 | -1.4% | ? | · | -17.4% | ·
CC1=C2[C@H](/C=C(\C)C(=O)O)CC[C@@H](C)[C@H]2CC1 | 1.1% | 17.8µM* | · | -4.7% | ·
COc1cc(N2CCCC2)c(OC)cc1/C=c1/sc2nc3ccccc3n2c1=O | -5.0% | 15.8µM* | -2.9% | -0.3% | 6.2%
COc1ccccc1S(=O)(=O)Nc1cc(S(=O)(=O)N2CCCCC2)ccc1N1CCOCC1 | -25.9%[10 µM] | 12.6µM* | 27.3% | · | -16.2%[46 µM]
O=C(NCc1ccc(-n2cccc2)cc1)c1cccc(F)c1 | -59.1% | 15.8µM* | 23.6% | · | 5.7%[9.22 µM]
Cc1c(CCOC(=O)C23CC4CC(CC(C4)C2)C3)sc[n+]1CC#N | 0.1% | 12.6µM* | 9.7% | · | ·
CCCCn1c(=N)c(S(=O)(=O)c2ccc(C)cc2)cc2c(=O)n3cc(C)ccc3nc21 | · | · | · | · | -2.6%[46 µM]
O=C(Nc1ccccc1)c1ccc(Br)c(S(=O)(=O)N2CCCCC2)c1 | · | · | · | · | -4.8%[46 µM]
CC1CCCN(c2nc(NCc3ccco3)nc(N)c2[N+](=O)[O-])C1 (configuration not stated) | 11.1%[10 µM] | 2µM* | -2.3% | -22.1% | ?
SMILES | HTT ATP protect | ALDH1A1 block | HTT aggregate | HPGD block | Lamin A splicing
CN(CCOC(=O)c1cccc(F)c1)Cc1ccccc1 | 15.6%[10 µM] | -12.0% | -19.0% | -7.0% | -6.0%
Cc1csc(=N)n1CC(=O)N1CCc2ccccc21 | 13.7% | 25.1µM* | -4.0% | -4.2% | -0.9%
COc1ccc(-c2cc(CNC(C)=O)on2)cc1 | -8.8% | 13.9% | -5.9% | -11.8% | 5.1%
S=C(NCC1CCCO1)NC1CCCC1 (configuration not stated) | · | 0.1% | -8.9% | · | ?
Cn1cccc1-c1cc2n(n1)CCC(=O)N2CCCC(=O)NCc1ccc(F)cc1 | · | · | · | · | 2.2%[46 µM]
O=C(CSc1nc2ccccc2[nH]1)N/N=C/C=C/c1ccccc1[N+](=O)[O-] | 18.5%[10 µM] | 4.47µM* | ? | -10.4% | -11.2%
CCC(C)[C@H](NC(=O)NCc1ccco1)C(=O)OC (some centres not stated) | 6.4%[10 µM] | 12.6µM* | 15.0%[9.22 µM] | · | ·
Oc1ccccc1-n1c(-c2ccccc2)ccc1-c1ccccc1 | 19.7%[10 µM] | · | 9.9%[9.22 µM] | · | ·
O=[N+]([O-])c1cc(/C=N/Nc2nc3ccccc3[nH]2)c(O)cc1O | -62.5%[10 µM] | ? | -10.0% | ? | ?
CCc1ccccc1NC(=O)Cn1c(=O)oc2ccccc21 | · | · | · | · | -5.6%[46 µM]
COc1cccc(/C=N/Nc2ccc(C(=O)O)cc2)c1O | -124.7% | 10.9% | 31.1% | · | 13.2%[46 µM]
CCCSC1=C(C#N)C(c2cc(OC)ccc2OC)CC(=O)N1 (configuration not stated) | 40.3%[10 µM] | -3.0% | -17.2% | 22.4µM* | -5.0%
CCCNC(=O)NC(=O)COC(=O)c1ccc(S(=O)(=O)N(C)c2ccccc2OC)cc1 | -65.5% | 12.6µM* | 1.7% | · | ?
Cc1oc2ncn(C)c(=O)c2c1C(=O)N(C)c1ccccc1F | · | · | · | · | -2.3%[46 µM]
O=C(c1cccc(F)c1)N1CCC2(CC1)CN(C(c1ccccc1)c1ccccc1)C2 | -4.1% | ? | · | -13.8% | ·
COc1ccc(N2CCN(C(=O)CN(C)S(=O)(=O)c3cnc[nH]3)CC2)cc1 | · | -0.3% | 32.4% | 2.4% | -4.6%
Cc1ccc(C(=O)CSc2nnc(-c3ccco3)n2C)cc1 | · | 5.3% | · | · | ?
CC[C@@H]1Cn2c(c3nc(-c4ccccc4)nc-3n(C)c2=O)N1 | 2.2% | ? | · | ? | ·
O=C1C=CC(=O)N1CCCCCCN1C(=O)C=CC1=O | -87.7%[10 µM] | 0.224µM* | 5.01µM* | 2.24µM* | ?
CCCCNC(=O)c1onc(CSc2ccc(OC)cc2)c1C(=O)O | -7.8% | -4.5% | 1.9% | -27.8% | 9.7%
CC1(C)CC(=O)C2=C(C1)OC(N)=C(C#N)C2c1ccsc1 (configuration not stated) | 42.6%[10 µM] | 25.1µM* | 5.4% | -10.0% | -6.5%
C/C(=N\NC(=O)c1cccnc1)c1c(O)cc(C)oc1=O | 12.4%[10 µM] | 25.1µM* | -1.2% | -18.5% | 1.1%
O=c1cc(-c2ccccc2O)oc2c(O)c(O)ccc12 | -27.8%[1.9 µM] | 2.51µM* | · | 10µM* | ·
CC(C)C[C@@H](NC(=O)[C@@H](O)[C@H](N)Cc1ccccc1)C(=O)O | ? | 7.0% | · | -6.2% | ·
N#CC1=C(N)C2=CCCC[C@H]2[C@H](c2ccccc2)C1(C#N)C#N | 15.9%[10 µM] | ? | 30.2% | -2.0% | ?
COc1ccc(NS(=O)(=O)c2cc(NC(=O)c3ccco3)ccc2N2CCCC2)cc1 | -18.5%[10 µM] | ? | 25.2% | -7.2% | ?
CC(C)(C)C1CCC2(CC1)C(C#N)=C(SCC(=O)NC1CCCCC1)NC(=O)C2C#N (configuration not stated) | -36.6%[0.074 µM] | ? | 11.2µM* | -14.2% | ?
CC1CCCCN1CC(=O)c1c(N)n(Cc2ccccc2)c(=O)n(C)c1=O (configuration not stated) | -28.3% | -0.6% | 4.6% | · | -6.8%[46 µM]
Cc1ccc(CNc2ccc(O)cc2)cc1 | -2.4%[10 µM] | 10µM* | 15.8% | ? | ?
